Screens: PubChem, National Center for Advancing Translational Sciences (NCATS)
Pol eta inh: inhibitors of human DNA polymerase eta | Potency, µM (doses to about 114 µM), most hits filed as inhibitors | Q9Y253 | recombinant Pol eta, fluorescent DNA replication assay | AID 588591 | hit rate 1.2% among 390,000
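Pol eta (10 nM) was preincubated with compounds for 15 min at room temperature, after which fluorescent replication substrate (50 nM final) was added to start the reaction. Fluorescence was read kinetically at 0 and 10 min.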
PI5P4K alpha inh: blocks human PI5P4K alpha kinase activity; P48426; PI5P4Kalpha enzyme, ADP-Glo luminescence, 60 min; stronger effect = lower value; max response, %; hit rate 1.2% among 330,000; AID 652105; active = max response of -50% or lower; inconclusive = between -30% and -50%; inactive = -30% or higher; note: value at the top dose of about 77 µM
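Human PI5P4Kalpha with substrate in 0.038 M HEPES pH 7.4, 0.28 mM EGTA, 0.1% CHAPS, 5% DMSO; reaction started with 5 microM ATP (final), 60 min at room temperature. ADP formed read by ADP-Glo luminescence.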
POLK inh: DNA polymerase kappa (human) inhibition | Q9UBT6 | purified Pol kappa, fluorescent DNA synthesis assay, 10 min | Potency, µM (doses to about 107 µM), usual class: inhibitors | hit rate 0.53% among 400,000 | AID 588579
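Here, compound and 10 nM enzyme are combined for 15 min at room temperature; adding 50 nM substrate (final) starts DNA synthesis, tracked by fluorescence at 0 and 10 min against buffer-only wells.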
POLB inh: inhibitors of human DNA polymerase beta. AID 485314. Pol beta primer extension/strand displacement, fluorescence kinetic. hit rate 1.3% among 340,000. P06746. Potency, µM (highest dose often 114 µM), usual class: inhibitors
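Reaction started by 50 nM substrate onto compound-treated Pol beta (10 nM, 15 min preincubation, room temperature); plates read at 0 min and 10 min. Normalized concentration-effect data fitted by four-parameter Hill equation.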
POLI inh: inhibitors of human DNA polymerase iota | Pol iota fluorescent replication assay, 10 min | Potency, µM (top dose mostly 115 µM), actives largely listed as inhibitors | hit rate 1% among 390,000 | Q9UNA4
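Pol iota at 10 nM preincubated 15 min with compounds at room temperature; reaction started with fluorescent substrate, 50 nM final. Fluorescence read kinetically at 0 and 10 min; buffer-only wells as negative control.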
FEN1 inhibitor: blocks human flap endonuclease 1; P39748; Recombinant FEN1 flap cleavage, fluorescence, 15 min; Potency, µM (series often up to 114 µM), usual class: inhibitors; hit rate 0.35% among 390,000; AID 588795; note: nearly all actives have a fitted effect of over 65% in size
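Concentration–response screening of FEN1 (10 nM): 15 min compound preincubation at room temperature, reaction started with 50 nM substrate and read at 0 and 15 min. Corrected, normalized data were fitted by a four-parameter Hill equation.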
Each line names hits and unclear results; the compound was inactive in the other large screens. A selection: hits, their analogues and other compounds. The true share with any hit is near 2.8%. Unless noted, calls come from the whole dose curve; as a rule, active = well fitted curve in the direction sought with a large enough effect; inconclusive = small, poorly fitted or top-dose-only effect, or another doubt; inactive = no such curve, though single readings can be large; an effect the other way counts as inactive or inconclusive.

CCOc1ccc(OCC)c(NC(=O)c2cnn(-c3ccc(F)cc3)c2C2CCN(C(=O)OC(C)(C)C)CC2)c1	POLI inh inconclusive (no result: PI5P4K alpha inh)
COC(=O)C(C)Sc1n[nH]c(=S)s1 (centres undefined)	PI5P4K alpha inh -72
Cc1nn(CC(=O)NC2CCC(C)CC2)c(C)c1[N+](=O)[O-] (centres undefined)	none (no result: POLB inh)
CC(C)=C1C(=O)NN(c2ccc(C)c(Cl)c2)C1=O	PI5P4K alpha inh inconclusive, POLK inh inconclusive, POLB inh inconclusive, POLI inh 79µM
O=C(COc1ccc(/C=C\[N+](=O)[O-])cc1)N1CCOCC1	Pol eta inh 32µM, POLI inh 32µM
Cc1ccc(NC(=O)NCc2c(-n3cccc3)sc3c2CCCC3)c(Cl)c1	none (no result: PI5P4K alpha inh)
O=c1c(Cl)c(NCCCO)cnn1-c1nc2ccccc2[nH]1	PI5P4K alpha inh inconclusive, POLI inh inconclusive
CN(C)C(=O)/N=N/C(=O)N(C)C	none (no result: PI5P4K alpha inh, FEN1 inhibitor)
Cc1ccc(NC(=O)C2CCC(CNS(=O)(=O)c3csc(C(N)=O)c3)CC2)cc1Cl (centres undefined)	none (no result: PI5P4K alpha inh)
CCOC(=O)c1c(/N=C/c2cccc([N+](=O)[O-])c2O)sc(C)c1C	PI5P4K alpha inh -68.6, POLI inh inconclusive
Cc1cccc(NC(=O)CSc2nc3c(oc4ccccc43)c(=O)n2Cc2ccco2)c1	none (no result: PI5P4K alpha inh)
Cc1ccc(NC(=O)c2oc3ccc(S(=O)(=O)N4CCCCCC4)cc3c2C)c(C)c1	none (no result: PI5P4K alpha inh)
CC1(C)CC(NC(=S)NCc2ccc3c(c2)OCO3)CC(C)(C)N1	none (no result: Pol eta inh, PI5P4K alpha inh, POLK inh, POLI inh, FEN1 inhibitor)
CCOc1ccc(CCNC(=O)Cn2c(=O)c3cccn3c3cccnc32)cc1	POLB inh 100µM
O=C(O)CC(Sc1n[nH]c(=S)s1)C(=O)O (centres undefined)	PI5P4K alpha inh inconclusive, POLB inh 25µM, POLI inh inconclusive
CCn1c(SCC(=O)N/N=C/C=C/c2ccco2)nc2ccccc21	Pol eta inh 50µM, PI5P4K alpha inh inconclusive, POLB inh 22µM, POLI inh 20µM
CN(Cc1ccccc1)c1ccc(/C=C/c2sc3ccccc3[n+]2C)cc1	FEN1 inhibitor 39.8µM (no result: Pol eta inh, PI5P4K alpha inh, POLB inh)
O=C1c2ccccc2NC(c2ccc(O)c(O)c2)N1c1ccccc1Cl (centres undefined)	POLK inh inconclusive, POLI inh inconclusive
Cc1cc(C)cc(NC(=O)CSCn2nnc3c(=O)[nH]c(Cc4ccc(F)cc4)nc32)c1	Pol eta inh inconclusive, POLK inh 79µM, POLB inh 40µM, POLI inh 79µM, FEN1 inhibitor inconclusive (no result: PI5P4K alpha inh)
O=C(c1ccc(Cl)cc1)C(CN1CCCCC1)c1ccccc1 (centres undefined)	Pol eta inh inconclusive, POLI inh 7.1µM
NC(=O)C(=O)O	none (no result: PI5P4K alpha inh, FEN1 inhibitor)
c1ccc2nc(-c3cc4ccccc4s3)ccc2c1	none (no result: Pol eta inh, PI5P4K alpha inh, POLB inh)
CC(C)c1nc2sc3c(SCC(=O)NCc4ccco4)ncnc3c2c2c1CCC2	Pol eta inh 6.3µM, PI5P4K alpha inh inconclusive, POLK inh 79µM, POLB inh 22µM, POLI inh inconclusive, FEN1 inhibitor inconclusive
COc1ccc(CCNC(=O)CSc2nn(-c3ccccc3)c(=S)s2)cc1	none
CC(NC(=O)CCCC1=NS(=O)(=O)c2ccccc2N1)c1ccccc1 (centres undefined)	none (no result: PI5P4K alpha inh)
COc1ccc(CNC(=O)CCc2c(C)c3cc4c(C)c(C)oc4cc3oc2=O)cc1OC	POLB inh 1.6µM (no result: PI5P4K alpha inh)
Cn1c(/N=C/c2cccs2)nc2ccccc21	none (no result: PI5P4K alpha inh)
Cc1ccccc1N=Cc1cccc(O)c1O	Pol eta inh inconclusive, PI5P4K alpha inh inconclusive, POLK inh 10µM, POLB inh 3.55µM, POLI inh inconclusive, FEN1 inhibitor 50.1µM
CC1C(=O)NN=C1C(=O)N/N=C\c1ccc(O)cc1O (centres undefined)	PI5P4K alpha inh -60
COc1cccc(C(=O)Nc2nnc(S(=O)(=O)N3CCCc4ccccc43)s2)c1	Pol eta inh 50µM (no result: PI5P4K alpha inh)
CSCC[C@H](NC(=O)[C@H](CC(C)C)NC(=O)[C@H](Cc1c[nH]c2ccccc12)NC(=O)[C@H](CCC(N)=O)NC(=O)[C@@H](NC(=O)[C@H](Cc1ccccc1)NC(=O)[C@H](CC(=O)O)NC(=O)[C@H](CCC(N)=O)NC(=O)[C@H](C)NC(=O)[C@H](CCCNC(=N)N)NC(=O)[C@H](CCCNC(=N)N)NC(=O)[C@H](CO)NC(=O)[C@H](CC(=O)O)NC(=O)[C@H](CC(C)C)NC(=O)[C@H](Cc1ccc(O)cc1)NC(=O)[C@H](CCCCN)NC(=O)[C@H](CO)NC(=O)[C@H](Cc1ccc(O)cc1)NC(=O)[C@H](CC(=O)O)NC(=O)[C@H](CO)NC(=O)[C@@H](NC(=O)[C@H](Cc1ccccc1)NC(=O)[C@@H](NC(=O)CNC(=O)[C@H](CCC(N)=O)NC(=O)[C@H](CO)NC(=O)[C@@H](N)Cc1cnc[nH]1)[C@@H](C)O)[C@@H](C)O)C(C)C)C(=O)N[C@@H](CC(N)=O)C(=O)N[C@H](C(=O)O)[C@@H](C)O	none (no result: Pol eta inh, PI5P4K alpha inh, POLB inh, POLI inh, FEN1 inhibitor)
